# Test results reported in PubChem BioAssay (Tox21).
# A number with no mark means an inactive call. Calls come from the whole dose curve.
# Biological target: Acetylcholinesterase (Homo sapiens) (UniProt P22303)
# Experiment: Acetylcholinesterase (AChE) small molecule antagonists: enzyme-based qHTS assay with human liver microsomes (AID 1347399); note: nearly all actives have a fitted effect of over 60% in size
# Conditions: Potency: qHTS inhibition; outcome: qHTS inhibition; series mostly up to 115 µM; activity change, negative = inhibition: at the top concentration
# Outline: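 Recombinant human AChE (50 mU/mL in the enzyme mix) and human liver microsomes (0.25 mg/mL final) were preincubated with compound and NADPH (0.25 mg/mL final) for 30 min at 37 C. Acetylthiocholine/DTNB was then added; thiocholine was read colorimetrically after 10 min at room temperature.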
# % is set by controls: 0 for no effect and ±100 for the full control effect.
# Chain of Acetylcholinesterase (Homo sapiens) (P22303 whole entry, looked up): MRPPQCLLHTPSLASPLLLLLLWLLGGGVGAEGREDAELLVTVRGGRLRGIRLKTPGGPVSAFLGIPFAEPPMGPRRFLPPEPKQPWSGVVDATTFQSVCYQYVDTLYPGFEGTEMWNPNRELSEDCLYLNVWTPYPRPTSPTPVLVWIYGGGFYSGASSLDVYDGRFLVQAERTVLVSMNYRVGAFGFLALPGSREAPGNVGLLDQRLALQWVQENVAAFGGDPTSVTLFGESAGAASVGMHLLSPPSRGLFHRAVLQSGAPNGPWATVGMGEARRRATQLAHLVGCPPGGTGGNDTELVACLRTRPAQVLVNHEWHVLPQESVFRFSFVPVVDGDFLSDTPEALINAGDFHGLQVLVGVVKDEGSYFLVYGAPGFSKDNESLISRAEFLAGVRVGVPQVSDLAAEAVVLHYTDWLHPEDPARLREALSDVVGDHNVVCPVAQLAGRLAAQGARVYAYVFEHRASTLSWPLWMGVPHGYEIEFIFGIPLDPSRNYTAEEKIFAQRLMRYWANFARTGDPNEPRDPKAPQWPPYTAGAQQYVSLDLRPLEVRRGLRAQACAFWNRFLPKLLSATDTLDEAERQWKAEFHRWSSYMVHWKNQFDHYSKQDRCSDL
row,SMILES,"activity change, negative = inhibition"
1,CCC(CO)(CO)[N+](=O)[O-],-1.07%
2,c1ccc2c(c1)ccc1c3ccccc3ccc21,-0.324% [at 53 µM]
3,CCSCC,-5.46%
4,Nc1ccc(C(=O)NCC(=O)O)cc1,3.54% [at 53 µM]
5,C=CCN1CCc2nc(N)sc2CC1,0% [at 53 µM]
6,CCC(C)CCCC(C)(C)O (stereo not given),-0.815%
7,Cc1ccc(N(CCO)CCO)cc1,-1.03%
8,CCOC(=O)C(C)Oc1ccc(Oc2nc3ccc(Cl)cc3o2)cc1 (stereo not given),-1.76%
9,Clc1ccccc1-c1nc(-c2ccncc2)no1,-2.43% [at 53 µM]
10,CCC(C(=O)OCCOCCN(CC)CC)c1ccccc1 (stereo not given),-0.475% [at 53 µM]
11,COc1ccc(-c2coc3cc(O)ccc3c2=O)cc1,3.89%
12,NCC(=O)O,0.434% [at 23.6 µM]
13,CC/C=C\CCOC(=O)C(C)C,-0.291%
14,CC(C)C(=O)O,1.36%
15,NCC1CCCC(CN)C1 (stereo not given),-1.66%
16,CC(C)(O)Cc1ccccc1,0.731%
17,CCN(CC)C(=O)N(CC)CC,0.599%
18,C=C(C)C(=O)OCCCCCCCCCCOC(=O)C(=C)C,-1.37%
19,C#CC(O)CCCCC (stereo not given),0.5%
20,O=C1NC(=O)c2cc([N+](=O)[O-])ccc21,-1.86%

row,SMILES,"activity change, negative = inhibition"
1,COc1cc(C(C)C)ccc1C,-4.86% [at 23.6 µM]
2,COC(=O)C1=C(C)NC(C)=C(C(=O)OC(C)C)C1c1cccc2nonc12 (stereo not given),2.02% [at 53 µM]
3,Cc1occc1C(=O)Nc1ccc(C(=O)N2CCC(F)(F)/C(=C\C(=O)N3CCC(N4CCCCC4)CC3)c3ccccc32)cc1,-1.8% [at 53 µM]
4,NC1CCN(c2nc3c(cc2F)c(=O)c(C(=O)O)cn3-c2ccc(F)cc2F)C1 (stereo not given),2.29% [at 53 µM]
5,O=Cc1cc(O)ccc1Br,-0.154%
6,c1csc(SSc2cccs2)c1,-2.06%
7,[O-][n+]1cccc(CO)c1,-2.86% [at 53 µM]
8,Nc1ccc(C(=O)OCC(O)CO)cc1 (stereo not given),0.719% [at 53 µM]
9,CC(C)=CCCC(C)C=O (stereo not given),3.52%
10,O=P(O)(O)C(O)(Cc1cccnc1)P(=O)(O)O,0% [at 53 µM]
11,COC(=O)CCCCCCCCC(=O)OC,0.341%
12,O=C1CCCN1CCO,-3.51%
13,CCN1CCOCC1,-2.05%
14,COc1ccc(COC=O)cc1,0.0166%
15,FC(F)(F)C(F)(F)C(F)(F)C(F)(F)C(F)(F)C(F)(F)CCI,-0.34% [at 53 µM]
16,OCC(O)c1ccccc1 (stereo not given),0.153%
17,Nc1nc(-c2ccccc2)cs1,-2%
18,COc1ccc(Cl)cc1C,-1.68%
19,O=S(=O)(O)c1ccccc1O,0.446%
20,COc1ccc(C(=O)Nc2nc3ccccc3c(NCc3ccccc3)c2C#N)cc1,5.39%
